Experimental data published in PubChem BioAssay AID1347426 (Functional Genomics Laboratory (NCATS/FGL), 2020).
Out of some 31,000 sequences screened, about 1,400 (4.5%) were called active.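 How the source made its calls: active means median seed-adjusted z-score above 1 or below -1; inactive means the rest.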 The entries come from a sample that favours actives as a whole.

assay: Novel Modifiers of Survival Motor Neuron (SMN) Protein: Gene Identification via Genome-wide siRNA Screen; conditions: HEK293T SMN2-luciferase reporter, siRNA knockdown, 72 h; actives lie on both sides;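 further: luminescence tracks full-length SMN protein made from the SMN2 reporter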
Method in brief: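 siRNA screen, 10418 genes ×3 siRNAs; 1 pmol/well, lipid reverse transfection into HEK293T SMN2-luc reporter line. 72 h, 37 °C, 5% CO2; ONE-Glo readout. Data: neg-ctrl normalized, log10, MAD; hit = MAD >1.0 or < -1.0.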

Sequence	median seed-adjusted z-score
UAUGAGUUGUUGUUGGGAATT against NSUN5	0.118 (inactive)
GAACGUACUCUUGCUUAUATT against ATP6V1D	0.594 (inactive)
GGAAAGACAUGUAAGAGCATT against BMP8B	0 (inactive)
UAAUAAAGCGGAUUCUAGATT against THAP7	-0.0317 (inactive)
GAAUAAUGCUUAUGCUAGATT against CLIC6	-0.00828 (inactive)
CCACAAGAGUUCGAACUCATT against ZFX	-0.581 (inactive)
CAGAUUACGUGGAACAGGATT against EFTUD2	-1.25 (active)
GGCACUUAAGGUUCGCUAUTT against PPP4C	1.15 (active)
GGCAUUACGUUUCUAGGUATT against AQP6	0.008 (inactive)
CCUACAGCAGUGUCUAUGATT against EIF3C	0.56 (inactive)
GGUACUUCGUGAUCCGCAUTT against NECAP2	-0.539 (inactive)
ACUUCUACACGUUUCCAAATT against THAP11	-1.36 (active)
GCUCUUAUGCGACAGUUUATT against PFTK2	-1.16 (active)
GGACUUCAGGGUUUAACAATT against FOLR1	-1.31 (active)
GAGUCAUAGUUGCAGCUGATT against PSMB5	-1.37 (active)
GGAUGUCCAGAGGCACUAATT against POLA2	-0.114 (inactive)
GUUUGUGACUGUAACCAUUTT against CTBP1	0.105 (inactive)
CAAUUAAGUUGGAUCCUUUTT against WARS2	0.21 (inactive)
CCUUCUGUAGGAUGCAUUUTT against LY6G5B	-1.29 (active)
GCACUGAUGUAAAUUACUUTT against RAB6C	-1.08 (active)
UCAUAAUUAUCUCACCAGATT against MEOX2	1.36 (active)
CCAUGUAUCUGAGUGAUCATT against ERC2	0.172 (inactive)

Sequence	median seed-adjusted z-score
GCCUUAGUGUGCCUCCCAATT against APLN	0.0181 (inactive)
GGAUCCUGGUGAUAAGAGATT against QRICH1	-1.04 (active)
UCCUUGUUGUGGACAGGGATT against SPINK4	-0.0134 (inactive)
GCAUUAGUCUGACAGUACATT against MRGPRX3	-0.175 (inactive)
GGUUUGAAGGGUUGACUCATT against STK38L	0.079 (inactive)
CGGGAGUUUUUGGAACUGATT against MMS19L	0.898 (inactive)
CGUGGGUAAUGAUGCGGAATT against TOM1	0.774 (inactive)
GUUCCGUACAGAUAAAGGATT against SAE1	0.831 (inactive)
GGCAUUACCGUGUAUAACATT against CHST10	0.115 (inactive)
GGAAAACUCGUGUCCAUCATT against FARP1	-0.487 (inactive)
UGAAGAACCUGGACGCCAATT against CCL24	0 (inactive)
CCAUGUUCAGUUCCAAGGATT against CORO1A	0.569 (inactive)
GCAGCAAGAAGGUAGCACATT against ZNF598	-0.303 (inactive)
GAGUUAUGGUGAACCCACATT against CDKN2B	0.0154 (inactive)
GGGCUGUGAUCUUGUCGAATT against AGMAT	-0.0269 (inactive)
GCAAGAAAAAUCUAAGGAATT against ZNF57	0 (inactive)
GCAAAUGAGUGUGACCUAATT against RAB38	-0.165 (inactive)
GCAAAGACCAUAAGAUUUATT against MYST1	0 (inactive)
CAAGGUAGCUCAGCACUGATT against PEX6	-0.281 (inactive)
GGACAUCGCUAAACAGUUATT against TBC1D1	-0.359 (inactive)
GGAAGAUUACAACCGAACATT against ARHGEF12	0.136 (inactive)
GCAGAAUACAAGAGCUUGATT against EID2	-1.04 (active)

Sequence	median seed-adjusted z-score
CCUGGACGAGUUUAUAAUATT against AP1S3	0.153 (inactive)
CUACUGGACUGAUCAAGCUTT against CTCFL	-0.362 (inactive)
AAACUAACAUUCGAUUGAATT against TRIM48	0 (inactive)
GGCUACAACAUGACUCGUATT against FZD10	-0.226 (inactive)
GGAGUGCUAGAAUCUACUATT against HEPH	-0.293 (inactive)
GGCAAGAGCUUGUAUCCAATT against CCNG1	0.131 (inactive)
GCAUGUACCAGGUUCAGUATT against LRFN1	0.605 (inactive)
CCUGUACGAUGAGAUAGAATT against CYFIP2	-0.322 (inactive)
CACUGAAUGUGAGAGCUGUTT against HRC	1.06 (active)
CAAUGUUUGUCUGGUCAUATT against ZDHHC2	0.133 (inactive)
CCAUCGACAUUGAAACCUUTT against PITPNM2	0.275 (inactive)
CGAUGUUGGUUAUGAGAGATT against ACTR3	-0.7 (inactive)
GGCCUUUCCUUUACUGUCATT against ABCC4	-1.66 (active)
CAUCAUCAGUUUUUCGAUUTT against AHCTF1	-0.501 (inactive)
AGGUCAAGCUUAGUGACAATT against ZDHHC8	0 (inactive)
CAAUAUGCCUUUCUCUACATT against DNASE1L3	0.0678 (inactive)
CGUUCGCACAUUCCUUAUATT against KIF6	-0.0396 (inactive)
CGUUUAACGUGGUGCUGUUTT against GPR32	-1.2 (active)
GAGCAAGACUUCUACGUGATT against SERPINA5	-1.01 (active)
GCACCAAAGUAUACAACGATT against PRKAR2B	-0.777 (inactive)
GAGACUCUGUGGACGUAAATT against ZNF101	0.336 (inactive)
CCUCUCUAGUAAUGCAAGATT against NAT12	-0.0807 (inactive)

Sequence	median seed-adjusted z-score
AGAUCUGCAUGAAACAACATT against VPS16	0.306 (inactive)
AGAGAUACUUCUUAAAUCATT against YAP1	-0.247 (inactive)
AAGCACAACUUGACCGUGATT against USP20	-0.369 (inactive)
GGGAGGGCAUCAACAAGAATT against RGS19	0.295 (inactive)
CGACACUUUCUAUCGACAATT against UBA3	0.605 (inactive)
GGGACUAACAUGUACAACATT against PCDH24	0.345 (inactive)
AGAGGAUCAAGGUUUUAAATT against APBA2	1.66 (active)
GACCAUACCCAGUACCGAUTT against MYH15	-0.939 (inactive)
GGGAUACAUUUAAGCGCAATT against SYTL2	0.211 (inactive)
CCAUCAUGCUUGAUCGGGATT against SLC4A4	0.43 (inactive)
CCGUAAACAUAUGACUAAATT against ZBTB11	-0.105 (inactive)
GGAUGACCAGGGUCUAUAATT against FMO4	-0.359 (inactive)
CCACAACGGACAGUCCAUATT against CYP17A1	-1.39 (active)
GGAAUUACGGAGAUAUAGATT against TRRAP	-1.25 (active)
GCCGGCCUGUGAAAUAUGATT against MAP3K3	-0.182 (inactive)
GCAGAGUUUCGUACAAGGATT against KPNA6	-1.54 (active)
CCUUUACUACGUGUGCACATT against POLR2I	-3.27 (active)
GGAUGUGGUAGUACAGAAATT against PSMD2	-1.44 (active)
GCCGGAAACAAAUACGUGATT against ZNF677	-0.441 (inactive)
GAUGAUCUGUGAGACCAAATT against BOC	-0.0192 (inactive)
CCCAUAUGAUUACCCAUUUTT against MYH2	-0.73 (inactive)
GCCCUAAAGGAGAAAGUCATT against MAT2A	-1.9 (active)

Sequence	median seed-adjusted z-score
GGAUGUUUUCGAAACGCAUTT against BRDT	-0.357 (inactive)
CUUCAAAGGUGACAAGUAUTT against MMP24	-1.28 (active)
GCGAAAUUUUGGAUAUCAATT against KIF23	-0.449 (inactive)
CUCUCUUAGUGUCCUUAGATT against PCDHGC4	0.301 (inactive)
GUGUCCAACAGAUACGGAATT against DSCAM	-0.527 (inactive)
GUGAAGAUGUGGUCCUGAATT against PTK2B	1.71 (active)
CAUCUAGGAUUUUAAGGGATT against ASGR1	-0.128 (inactive)
CCAUUUGGAUAUCAAAGUATT against ILF2	-0.19 (inactive)
GCCCGAUGCUUUCCACAUUTT against SLC5A9	0.15 (inactive)
CAUAGAAGCGGAUACUUAUTT against GALM	-0.111 (inactive)
GGAUGGUAGUGUCUGACUUTT against MGLL	0.288 (inactive)
GGAUGUAUGACAUCUGUAATT against STC1	-1.36 (active)
CCAGGUCCCUAAUCAUGGATT against NOXA1	-0.441 (inactive)
GGACCAUUUAGAGAAGGUUTT against WARS2	0.21 (inactive)
CUUCCUUCGUCUUCACCUATT against FOS	0.343 (inactive)
CAGAUGAAGUGAUCGGUGATT against CIITA	-0.109 (inactive)
GGAGCGGAAUGAACUCAAATT against RILP	0.503 (inactive)
CCACUAGCACAUUCCGCAATT against RBP2	0.0132 (inactive)
AAGUGGGAGUUACAUUAAATT against DLGAP2	0.295 (inactive)
GCUCUAAACCAGAACGGGATT against ARAP3	-0.00876 (inactive)
